PLC-gamma1 inh: PLC-gamma1 (human) inhibition, primary screen | 370,000 tested, 0.84% active | AID 720700 | purified PLC-gamma1, fluorogenic substrate, fluorescence | inhibition, % at 12.2 µM; in the data active means inhibition above about 9.5%
Target sequence (P19174 whole entry, looked up): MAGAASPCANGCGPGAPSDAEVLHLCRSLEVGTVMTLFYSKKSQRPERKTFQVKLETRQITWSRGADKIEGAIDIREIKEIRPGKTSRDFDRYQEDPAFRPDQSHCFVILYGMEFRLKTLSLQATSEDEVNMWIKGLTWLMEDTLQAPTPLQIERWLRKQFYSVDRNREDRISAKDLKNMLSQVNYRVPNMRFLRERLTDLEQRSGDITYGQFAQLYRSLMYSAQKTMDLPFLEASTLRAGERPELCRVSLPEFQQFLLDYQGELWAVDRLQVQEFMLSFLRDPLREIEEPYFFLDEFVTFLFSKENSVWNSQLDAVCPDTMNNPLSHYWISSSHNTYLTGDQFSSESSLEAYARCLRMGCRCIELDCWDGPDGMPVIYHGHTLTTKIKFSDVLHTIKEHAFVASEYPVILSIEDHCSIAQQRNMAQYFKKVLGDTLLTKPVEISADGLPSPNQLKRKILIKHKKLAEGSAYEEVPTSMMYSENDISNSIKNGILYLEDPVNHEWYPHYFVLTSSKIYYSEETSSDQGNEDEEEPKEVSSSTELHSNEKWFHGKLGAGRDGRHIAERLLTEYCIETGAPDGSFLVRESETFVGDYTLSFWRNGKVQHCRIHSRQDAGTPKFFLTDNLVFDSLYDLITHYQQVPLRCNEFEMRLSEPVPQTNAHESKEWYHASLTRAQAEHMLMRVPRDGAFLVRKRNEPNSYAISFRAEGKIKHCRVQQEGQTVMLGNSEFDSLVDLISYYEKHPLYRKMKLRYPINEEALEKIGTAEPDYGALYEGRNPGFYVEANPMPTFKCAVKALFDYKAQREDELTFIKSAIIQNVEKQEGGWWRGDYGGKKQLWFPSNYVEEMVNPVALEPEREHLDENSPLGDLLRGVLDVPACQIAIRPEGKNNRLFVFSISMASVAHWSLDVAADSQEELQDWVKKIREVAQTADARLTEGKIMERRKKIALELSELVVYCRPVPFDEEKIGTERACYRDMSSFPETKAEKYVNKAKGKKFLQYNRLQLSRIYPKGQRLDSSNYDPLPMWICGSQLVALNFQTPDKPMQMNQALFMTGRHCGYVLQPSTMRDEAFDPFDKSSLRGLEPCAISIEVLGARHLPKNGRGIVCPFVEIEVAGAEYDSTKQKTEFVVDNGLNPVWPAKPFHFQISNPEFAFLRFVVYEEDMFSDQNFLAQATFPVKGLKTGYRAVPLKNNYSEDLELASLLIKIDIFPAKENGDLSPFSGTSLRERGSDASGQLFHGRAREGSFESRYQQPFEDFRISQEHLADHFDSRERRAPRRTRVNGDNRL
PLCb3 inh: PLC-beta3 (human) inhibition, primary screen; Purified PLC-beta3, fluorogenic substrate, fluorescence; inhibition, % at 12.2 µM; 370,000 tested, 0.18% active; AID 720704; in the data active means inhibition above about 11%
ADAM17 inh: inhibitors of human ADAM17. P78536. recombinant ADAM17, EDANS/DABCYL FRET peptide cleavage. inhibition, % at 6.95 µM. 370,000 tested, 0.83% active;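 active means inhibition above the mean of compounds lying between control limits plus 3 SD, set per campaign, cut at about 8.5% in these data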
proKLK7 act: proKLK7 (human) activation, primary screen. P49862. purified proKLK7, EDANS-DABCYL substrate fluorescence; 100% is mature enzyme control, 0% vehicle. activation, % at 7 µM. 370,000 tested, 0.9% active;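 active means activation above the mean of all tested compounds plus 3 SD, computed per campaign excluding outliers beyond control limits, cut at about 13% in these data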
ADAM10 inh: inhibitors of human ADAM10; O14672; recombinant ADAM10, EDANS/DABCYL FRET peptide cleavage, 3 h; inhibition, % at 7 µM; 370,000 tested, 0.62% active; AID 720582;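 active means inhibition above a per-campaign cutoff equal to the mean of compounds falling between control-based bounds plus 3 SD, cut at about 20% in these data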
ADAM10 confirm: human ADAM10 inhibition, confirmation | ADAM10 QFRET peptide cleavage, EDANS fluorescence | AID 743208 | 2,100 tested, 1% active | shares compounds with ADAM10 inh | inhibition, % at 6.95 µM;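 active means inhibition above about 20% chosen separately for each screening run, limit read from the data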
ADAM17 counter: inhibits human ADAM17 in ADAM10 exosite counter-screen; shares compounds with ADAM10 inh; ADAM17 QFRET peptide cleavage, EDANS fluorescence; inhibition, % at 6.95 µM; 2,100 tested, 0.5% active;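 active means mean triplicate inhibition above the solvent-only control wells' mean plus 3 SD, cut at about 12% in these data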
Of the large screens only hits and unclear results are named; the others gave an inactive call (follow-up assays come after a bar, where shown). Only some compounds are listed: those with a hit (about 2.9% of all), similar ones and a draw of the others.

Cc1ccc(C(=S)NCS(=O)(=O)c2ccc(C)cc2)cc1	ADAM10 inh 26 | ADAM10 confirm 21 | ADAM17 counter inactive
O=c1[nH]c2cc3ccccc3cc2nc1-c1nnnn1Cc1ccccc1	none
CC(C)Oc1ccc(CC(=O)NNC(=S)Nc2ccccc2)cc1	ADAM10 inh 27 | ADAM10 confirm inactive | ADAM17 counter inactive
O=C(NCCc1ccc(Cl)cc1)C1CCN(S(=O)(=O)c2cccs2)CC1	none
O/N=C/c1cc(Cl)ccc1OCc1ccccc1Cl	ADAM10 inh 23.1 | ADAM10 confirm inactive | ADAM17 counter inactive
Cc1ccc(S(=O)(=O)NCCC(=O)Nc2ccc(Cl)c(Cl)c2)cc1C	none
O=C(N[C@@H](Cc1ccccc1)C(=O)OCc1ccccc1)c1nc[nH]c1C(=O)N1CCc2ccccc2C1	ADAM17 inh 9.3, ADAM10 inh 20 | ADAM10 confirm inactive | ADAM17 counter inactive
COc1ccc(-c2csc(NS(=O)(=O)c3ccc([N+](=O)[O-])cc3)n2)cc1	none
CC(C)(C)NC(=O)C[C@H]1C[C@H](C(=O)N2CCCCC2)[C@@]2(CCc3ccccc3)c3[nH]c4cc(-c5ccco5)ccc4c3CCN2C1=O	none
CC1(C(=O)OCC(=O)NC(=O)c2ccccc2)CC1(Cl)Cl (stereo not drawn)	none
C=CCN1c2ccccc2[C@]23C[C@@H](C(=O)OC)N(C(=O)NC4CCCC4)C2=NC(C(=O)OC)=C(C(=O)OC)[C@H]13	ADAM17 inh 10, ADAM10 inh 21 | ADAM10 confirm inactive | ADAM17 counter inactive
C=CCC[C@@H](Cc1ccc(F)cc1)C(=O)OC[C@@H](Cc1c[nH]c2ccccc12)NC(=O)[C@H](CC=C)CC(=O)N[C@H](CO)Cc1ccccc1	none
COc1ccc(-c2cn(CCO)c(CCN)n2)cc1	none
CN(Cc1ccccc1)C(=O)c1[nH]cnc1C(=O)N[C@@H](Cc1ccccc1)C(=O)OC(C)(C)C	ADAM10 inh 23 | ADAM10 confirm inactive | ADAM17 counter inactive
CCc1cc(=O)oc2cc(C)c(CN3CCCC3)c(O)c12	none
OC(CSc1c(Cl)cccc1Cl)CN1CCN(c2ccc(F)cc2)CC1 (stereo not drawn)	PLC-gamma1 inh 15, ADAM17 inh 11, ADAM10 inh 21 | ADAM10 confirm inactive | ADAM17 counter inactive
Cc1ccc(S(=O)(=O)N2CC3C(=O)C[C@@H](c4ccccc4)N(S(=O)(=O)c4ccc(CCCOCCOCCNC(=O)OC(C)(C)C)cc4)C3CC2c2ccccc2)cc1 (stereo partly drawn)	none
COc1cccc(-c2csc(N3CCN(CC(=O)NNC(=O)c4ccc(Cl)cc4)CC3)n2)c1	ADAM10 inh 20 | ADAM10 confirm inactive | ADAM17 counter inactive
CCOC(=O)[C@@]12CCCC=C1N(CCc1ccc(Cl)cc1)C(=O)[C@H]2CC(=O)NCc1cccc2ccccc12	none
O=C(Cc1cccc2ccccc12)Nc1cc(Cl)ccc1C(=O)O	ADAM10 inh 22.9 | ADAM10 confirm inactive | ADAM17 counter inactive
NNC(=O)c1cccc(COc2ccccc2Br)c1	ADAM10 inh 24.0 | ADAM10 confirm inactive | ADAM17 counter inactive
COc1ccc(S[C@]2(C(=O)N3CCN(C(C)=O)CC3)CC(=O)N(C(=O)Nc3ccc(C)c(Cl)c3)[C@@H]2c2ccc(OC)cc2)cc1	ADAM17 inh 9.5, ADAM10 inh 20 | ADAM10 confirm inactive | ADAM17 counter inactive
CCN(c1ccccc1)S(=O)(=O)c1ccc(N2CCN(c3ccc(OC)cc3)CC2)nc1	none
COC(=O)CSc1nnc(-c2ccc(NS(=O)(=O)c3ccc(C)c(C)c3)cc2)o1	none
COC(=O)[C@]12C[C@H](CC(=O)NCCC(C)C)C(=O)N(CCc3ccc(OC)c(OC)c3)C1=C[C@H](C(C)C)O[C@@H]2C1CC1	none
Cc1ccc(N(CC(=O)Nc2ccc3c(c2)OCCO3)S(=O)(=O)c2c(C)n[nH]c2C)cc1	ADAM10 inh 20 | ADAM10 confirm inactive | ADAM17 counter inactive
C#CCN1CC(N(C)CCOC(=O)c2occ3ccccc23)CS1(=O)=O (stereo not drawn)	none
COc1ccc([C@H]2OC(=O)C[C@@H]2C(=O)N2CCN(c3ccccc3F)CC2)cc1OC	none
Cc1ccccc1CS(=O)(=O)Cc1ccc(C(=O)Nc2cccc(C)c2C)o1	none
COC(=O)C1CN(Cc2ccc(F)cc2)CCS(=O)(=O)N1Cc1cn(Cc2ccccc2)nn1 (stereo not drawn)	none
C=CCn1c(=N)c(C#N)cc2c(=O)n3ccccc3nc21	none
O=C(Nc1ccccc1)c1nc[nH]c1C(=O)NCc1ccccc1	ADAM10 inh 24 | ADAM10 confirm inactive | ADAM17 counter inactive
Cc1ccc(OCC(=O)NNC(=O)C(=O)NC(C)(C)C)cc1	ADAM10 inh 20.9 | ADAM10 confirm inactive | ADAM17 counter inactive
OC(c1ccccc1)(c1nc(/C=C/c2ccccc2)cs1)C(F)(F)F (stereo not drawn)	ADAM10 inh 21.0 | ADAM10 confirm inactive | ADAM17 counter inactive
CCn1c(SCC(=O)Nc2nc3ccccc3s2)nnc1-c1ccc(OC)cc1	ADAM10 inh 19.9 | ADAM10 confirm inactive | ADAM17 counter inactive
Cc1ccc(NC(=O)C23CCC(C)(C(=O)[C@H]2Br)C3(C)C)cc1 (stereo partly drawn)	none
COc1ccc(NC(=O)CSc2nc3c([nH]c4ccccc43)c(=O)n2C)cc1	ADAM10 inh 57 | ADAM10 confirm inactive | ADAM17 counter inactive
O=C(NC(C(=O)N/N=C/c1cccc2ccccc12)c1n[nH]c(=O)c2ccccc12)c1ccccc1 (stereo not drawn)	ADAM10 inh 21.9 | ADAM10 confirm inactive | ADAM17 counter inactive
O=C(Cc1noc2ccccc12)NNC(=S)Nc1ccccc1	ADAM10 inh 20 | ADAM10 confirm inactive | ADAM17 counter inactive
O=C(OCc1cn(Cc2cccc(F)c2)nn1)N1CCOCC1	none
COc1ccc(CNC(=O)COc2cc3c(c4oc(=O)cc(C)c24)CCC(C)(C)O3)cc1OC	none
CCCC/C=C1/[C@H](CC)N(C)C2=N[C@@H](c3ccccc3)CC(=O)N21	none (no result: proKLK7 act)
Cc1ccc(/C=C/C(=O)Nc2ccc(S(=O)(=O)Nc3onc(C)c3C)cc2)cc1	ADAM10 inh 21 | ADAM10 confirm inactive | ADAM17 counter inactive
COc1cc(S(=O)(=O)N2CCOCC2)ccc1NC(=O)COC(=O)CC12CC3CC(CC(C3)C1)C2	ADAM10 inh 29 | ADAM10 confirm inactive | ADAM17 counter inactive
Cc1cc(C)c(OCC(=O)Nc2cccc(NC(=O)c3ccco3)c2)c(Br)c1	ADAM10 inh 21 | ADAM10 confirm inactive | ADAM17 counter inactive
CCOc1ccc(NC(=S)N(Cc2ccc(Cl)cc2)Cc2ccco2)cc1	ADAM10 inh 24.2 | ADAM10 confirm inactive | ADAM17 counter inactive
CCOC(=O)c1c(NC(=O)CSc2nnc(-c3ccccc3)n2CC)sc(C(C)=O)c1C	ADAM10 inh 22.6 | ADAM10 confirm inactive | ADAM17 counter inactive
COc1ccc(Nc2nc(-c3ccccc3O)nc3ccccc23)cc1	ADAM10 inh 21 | ADAM10 confirm inactive | ADAM17 counter inactive
CCc1nnc(NC(=O)CCC(=O)NC2CCCC2)s1	none

Assay outcomes (PubChem BioAssay)
